Screens: PubChem BioAssay, Broad Institute
GSIS activator: primary screen for activators of insulin secretion dependent on glucose, INS-1E cells, GLuc reporter luminescence | INS-1E GLuc reporter insulin secretion, 2-3 h | activation, % at 16.6 µM | 370,000 tested, 0.61% active | AID 743287;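 active = lowest replicate activation of at least 40%, so every replicate reaches that level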;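 note: 0% = median of neutral control wells and 100% = median of IBMX positive control wells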
EWS-Fli inh: EWS/Fli transcriptional activity inhibition | A673 NR0B1-luciferase reporter, viability-normalised | inhibition, % at 12.6 µM | 350,000 tested, 0.67% active;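 active = mean inhibition of at least 50% after viability correction, with every replicate also passing that limit; inconclusive = mean reaches 50% but only one of two replicates passes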;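 note: firefly luciferase signal divided by Alamar Blue viability fluorescence both relative to DMSO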
PAX8 inh HTS: lowers PAX8-driven luciferase in RMG-I cells. RMG-I TPO-luciferase reporter, SteadyGlo, 24 h. AID 652154. inhibition, % at 12.6 µM. 360,000 tested, 1.2% active;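 active = mean replicate inhibition at least 60% with every replicate also reaching 60%; inconclusive = only one of the two criteria is met; inactive = mean below 60% and not all replicates reaching 60%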;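 note: luciferase light reporting Pax8 driven TPO promoter activity; plate controls were median of neutral control wells for no effect and mitoxantrone controls for full effect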
F508del corr: CFTR F508del correction in bronchial cells; CFBE cells, YFP halide quenching; stimulated with forskolin plus potentiator P3; % fluorescence drop versus neutral controls; 350,000 tested, 0.36% active; AID 720511; activity (quench increase), % at 7.58 µM;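 active = mean added fluorescence quench of at least 8% versus neutral control, with both replicates also reaching 8%; inconclusive = only one of the mean or replicate conditions met; inactive = mean below 8% and not both replicates reaching 8%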;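 note: cells transiently co-express mutant CFTR-F508del with the halide-sensitive YFP; corrector assay measuring rescue of mutant channel to the surface after 24 h compound exposure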
PGC1a acetyl inh: modulators of PGC1a acetylation. inhibition, % at 15.6 µM. U2OS PGC1a acetylation, AlphaScreen anti-acetyl-lysine; with virally co-expressed GCN5 acetyltransferase. 350,000 tested, 0.17% active. AID 651687;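 active = every replicate shows inhibition of at least 40%; inconclusive = mean inhibition at least 40% but some replicate below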;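 note: 0% = neutral control wells and 100% = positive control wells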
Env fusion inh: HIV envelope-mediated fusion inhibition; inhibition, % at 12.3 µM; 360,000 tested, 1.1% active; HeLa-JRFL Env/CEM21 cell fusion, luciferase;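 active = mean replicate inhibition score of at least 50 and every replicate individually at or above 50; inconclusive = only one of the two criteria met; inactive = mean below 50 and not all replicates reaching 50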;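 note: 0% = plate neutral controls and 100% = maraviroc near 300 nM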
Starred values were filed as active, the others as inactive; ? = inconclusive; · = no result shown; [ ] = remark or other dose. Sampled rows, rich in hits. Any-hit rate of the full collection: about 2.7%.

SMILES	GSIS activator	EWS-Fli inh	PAX8 inh HTS	F508del corr	PGC1a acetyl inh	Env fusion inh
COc1ccc(NS(=O)(=O)c2ccc3c(c2)OCCO3)cc1OC	-27	48	16	-1	21	93*
CCOc1ccc(-c2nc(CSc3nnc(N)s3)cs2)cc1OC	57*	·	·	·	25	·
CO[C@H]1CN(C)C(=O)c2cc(NC(=O)c3ccc4c(c3)OCO4)ccc2OC[C@@H](C)N(CC2CC2)C[C@@H]1C	-10	-5	-4	1	1	2[16.7 µM]
CC1CC(C)CN(c2ncnc3c2cnn3-c2ccc(Cl)cc2)C1 (configuration not stated)	-3	-27	-95	-1	12	-172
O=C(Cc1ccccc1)N1CC2(C1)[C@@H](c1ccccc1)[C@H](CO)N2C(=O)Cc1ccccc1	-25	6	·	-1	1	·
C[C@H]1CN([C@@H](C)CO)C(=O)c2cc(NC(=O)CCCN(C)C)ccc2O[C@@H]1CN(C)Cc1ccccc1	19	-6	-2	-1	20	9[16.7 µM]
CCNC(=O)[C@H]1[C@H](CO)[C@H]2Cn3c(ccc(/C=C/c4ccccc4)c3=O)[C@@H]1N2C(=O)C1CCCC1	-6	-1	4	-1	8	·
C[C@@H]1CN([C@H](C)CO)C(=O)c2cc(Br)cnc2O[C@H]1CN(C)S(=O)(=O)c1ccccc1	12	-10	·	0	10	1[16.7 µM]
C[C@@H]1CCCCO[C@@H](CN(C)Cc2ccc(C(F)(F)F)cc2)[C@H](C)CN([C@@H](C)CO)C(=O)c2cc(NC(=O)Cc3ccccc3)ccc2O1	-12	14	81*	-4	2	?
CCNC(=O)C1(C)CCN(C(=O)c2cc(F)ccc2C)C1 (configuration not stated)	·	0	0	16*	12	-103
CC(C)OCC(O)CN1CCC(Cc2ccccc2)CC1 (configuration not stated)	44*	5	12	3	-4	-10
COc1ccccc1N1CCN(C(=O)c2cn(Cc3ccccc3)nc2-c2cccnc2)CC1	0	-7	5	2	15	·
C[C@H](CO)N1C[C@H](C)[C@@H](CN(C)S(=O)(=O)c2ccc(Cl)cc2)Oc2c(NC(=O)c3nc4ccccc4s3)cccc2C1=O	-6	5	72*	2	5	-4[16.7 µM]
Cc1cccc2sc(NNC(=O)c3ccc(S(=O)(=O)N4CCc5ccccc5C4)cc3)nc12	6	8	77*	-2	-7	-14
CC1CCCN(c2ncnc3c2cnn3-c2ccc(Cl)cc2)C1 (configuration not stated)	2	86*	76*	0	-3	27
C[C@H]1CN([C@@H](C)CO)S(=O)(=O)c2ccc(C3=CCCCC3)cc2O[C@H]1CN(C)S(=O)(=O)c1ccc(F)cc1	-9	33	·	1	-18	40[16.7 µM]
C[C@H]1CN([C@@H](C)CO)C(=O)c2cc(C#Cc3ccccc3F)cnc2O[C@H]1CN(C)C(=O)Cc1cccnc1	-7	-6	·	0	4	14[16.7 µM]
CSc1nc(-c2ccc(Cl)cc2)c(C#N)c(=O)[nH]1	0	-6	-3	-6	·	59*
CC(C)c1ccc(CN2CCN(S(=O)(=O)c3ccc(Cl)s3)CC2)cc1	-2	2	5	30*	2	24
COc1ccc(/C=C2/SC(=S)N(CCC(=O)O)C2=O)cc1	-3	·	·	·	-21	58*
CCC(C(=O)NC(C)(C)C)n1c(-c2ccc(C)cc2)nc2ccccc21 (configuration not stated)	-21	-7	-16	-2	·	-6
C=CC[C@H](CC(=O)N(CCO)Cc1ccccc1)C(=O)N[C@H](COC(=O)[C@@H](CC=C)Cc1ccc(F)cc1)Cc1c[nH]c2ccccc12	·	0	82*	-1	7	32
C[C@@H]1CN([C@@H](C)CO)S(=O)(=O)c2ccc(/C=C/c3ccccc3)cc2O[C@H]1CN(C)C(=O)c1ccccc1	-8	31	71*	6	-18	-13[16.7 µM]
CCCCn1c(SCC(=O)Nc2nnc(C(C)C)s2)nc2c1c(=O)n(C)c(=O)n2C	-20	·	·	·	-2	55*
N#Cc1c(NC(=O)CSc2ncc(-c3ccccc3)n2CC2CCCO2)sc2c1CCCC2 (configuration not stated)	·	·	·	·	5	68*
